Screens (PubChem BioAssay)
A1 inh: inducers of caspase activity in MEF A1-2A-BIM cells, primary screen, A1 inhibitor project, cell-based, CaspaseGlo luminescence | 21,000 tested, 0.51% active | caspase activation, % (concentration not given with the values) | AID 2241, 2010 | caspase-Glo luminescence, 3 h; percent of clofoctol signal, DMSO as zero;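 active = most replicate scores above 10, or exactly half above 10 with mean activity above 10; inconclusive = mean activity below 10 while half the replicates exceed 10; inactive = most replicate scores below 10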;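 also: effector caspase 3 and 7 activity cleaving a DEVD luciferin substrate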
BJeLR viab HTS: BJeLR cell viability loss, primary screen, luminescence, CellTiterGlo ATP | BJeLR fibroblasts viability, 48 h; HRASV12, hTERT and SV40 LT/ST transformed | viability loss activity score, % (no concentration beside the values) | 30,000 tested, 0.64% active | AID 2275, 2010; in the data active = viability loss activity score above about 50%; inconclusive = no clear call, values can overlap the other calls; inactive = below about 35%;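 also: higher score means fewer live cells and less ATP luminescence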
Starred values were filed as active, the others as inactive; ? = inconclusive; / = no result given; ! = repeats disagree. Most compounds without a hit are left out; they make up all but 0.9% or so of the library.

SMILES	A1 inh	BJeLR viab HTS
CSc1c(-c2ccc(Cl)cc2)[nH]c2ccccc12	14*	2
COc1cc([C@@H]2c3cc4c(cc3[C@H](O)[C@H]3COC(=O)[C@@H]23)OCO4)cc(OC)c1OC	3	93*
CCn1c2c(c3cc(C4CCCCC4)ccc31)CCC/C2=N\O	15*	-6
CC(=O)Nc1ccc(OCC(O)CNC(C)C)cc1 (stereo not given)	0	4
Cc1cccc(NC(=O)c2cccc(Br)c2)n1	-7	1
CC(CCc1ccccc1)NC(=O)c1ccc(CS(=O)(=O)c2ccc(Br)cc2)o1 (stereo not given)	/	0
COc1ccc(C)c2sc(N3CCN(c4nc5c(OC)ccc(C)c5s4)CC3)nc12	/	-6
c1ccc2[nH]c(-c3nc4ccccc4s3)nc2c1	-7	101*
Cc1nn(-c2ccccc2)c(N)c1C(NC(=O)c1ccccc1)(C(F)(F)F)C(F)(F)F	/	-5
OC[C@H]1O[C@@H](n2cnc3c(NCc4ccco4)ncnc32)[C@H](O)[C@@H]1O	0	6
c1ccc(-c2nc(C34CC5CC(CC(C5)C3)C4)cs2)cc1	-1	13
C/C=C(/C)C(=O)O[C@@H]1c2cc(OC)c(OC)cc2-c2c(ccc(OC)c2OC)C[C@H]2C(=O)OC[C@H]12	0	12
CC(C)Cc1ccc(S(=O)(=O)N2c3ccccc3CC2C)cc1 (stereo not given)	/	-5
C=CCn1c(=O)c2ccc(C(=O)NCc3ccccc3)cc2n(CC(=O)n2nc(N)cc2C)c1=O	/	-4
COCCN1C(=O)c2ccccc2C(C(=O)Nc2ccc(C(C)C)cc2)C1c1ccc(F)cc1 (stereo not given)	/	-4
C=CCc1ccc(O[C@@H]2O[C@H](CO[C@@H]3O[C@@H](C)[C@H](O)[C@@H](O)[C@H]3O)[C@@H](O)[C@H](O)[C@H]2O)c(O)c1	1	1
O=C1C=CC(=O)c2c(O)c(Cl)c(Cl)c(O)c21	-5	54*
Cc1ccc(-c2nsc(SCC(=O)c3ccc(Cl)cc3)n2)cc1	0	-1
C=C(C)C(=O)O[C@H]1CC(=C)C2C[C@H](O)[C@](O)(CO)C2[C@H]2OC(=O)C(=C)[C@H]12 (stereo not given in full)	0	-11
O=C(C1CCCN(S(=O)(=O)c2cccc3nonc23)C1)N1CCN(c2ccc(F)cc2)CC1 (stereo not given)	/	1
C[C@@H]1CCOC(=O)C=CC=CC(=O)O[C@@H]2C[C@H]3O[C@@H]4C=C(C(=O)O)CC[C@]4(COC(=O)[C@H]1O)[C@]2(C)[C@]31CO1	1	71*
C=CCNC1=C2C[C@@H](C)C[C@H](OC)[C@H](O)[C@@H](C)/C=C(\C)[C@H](OC(N)=O)[C@@H](OC)C=C/C=C(/C)C(=O)NC(=CC1=O)C2=O	0	69*
O=C(Cn1ncc2c3ccccc3n(Cc3ccccc3)c2c1=O)NC1CC1	-1	1
CN(Cc1ccccc1)S(=O)(=O)c1ccc(C(=O)Nc2ccc(-c3nc4ccccc4[nH]3)cc2)cc1	22*	?
COc1ccc(C2=NOC(C(=O)N3CCCCC3C)C2)cc1 (stereo not given)	/	1
SMILES	A1 inh	BJeLR viab HTS
CC(C)(C)c1ccc(C(=O)Nc2cccc(-c3cn4cccnc4n3)c2)cc1	/	2
C[C@@H]1C[C@@H]2O[C@H]2/C=C/C=C\C(=O)Cc2c(Cl)c(O)cc(O)c2C(=O)O1	0	81*
Cc1cc(Oc2nc3cc(Cl)ccc3s2)c2cc(Cl)ccc2n1	0	-4
CCn1c2c(c3cc(C4CCCCC4)ccc31)CCCC2=O	1	0
CCOc1ccc(NC(=O)Cc2ccccc2OC)cc1	-5	3
CCC(=O)N/C(N)=N/c1nc(C)c2ccccc2n1	/	10
C/C=C(/C)C(=O)O[C@H]1CC(C)(C)C[C@H]2C3=CCC4[C@@]5(C)CC[C@H](O[C@@H]6O[C@H](C(=O)O)[C@@H](O[C@@H]7O[C@H](CO)[C@H](O)[C@H](O)[C@H]7O[C@@H]7O[C@H](CO)[C@@H](O)[C@H](O)[C@H]7O)[C@H](O)[C@H]6O[C@@H]6O[C@@H](C)[C@H](O)[C@@H](O)[C@H]6O)C(C)(C)C5CC[C@@]4(C)[C@]3(C)C[C@@H](O)[C@@]12CO (stereo not given in full)	-4	127*
O=C(NC1CCCC1)C1CCN(S(=O)(=O)c2cccc3nonc23)CC1	/	-7
Cc1nn(C)c(C)c1S(=O)(=O)N(CC(=O)N1CCCC1)c1ccc(C(C)C)cc1	/	-5
CCc1ccc(NC(=O)CCS(=O)(=O)c2cccc3nonc23)cc1	/	-1
Cc1cc(C)cc(NC(=O)c2cc3ccccc3o2)c1	-4	4
CCN(CC)c1ccc(/C=C2\CCc3ccccc3C2=O)cc1	/	41
CCCc1c(C(=O)O)c(O)cc2c1C(=O)c1c(O)cccc1C2=O	1	2
Cn1c2ccccc2c2c3c(c4c5ccccc5n(CCC#N)c4c21)CNC3=O	28*	21
Cn1cc(C(=O)N2CCCC2)c(=O)c2cc(S(=O)(=O)N3CCCC3)ccc21	/	0
c1ccc2[nH]c(-c3cscn3)nc2c1	-5	59*
Cc1c(C(=O)Nc2ccccc2Br)oc2ccc(S(=O)(=O)N3CCCC3)cc12	60*	-1
CCOC(=O)N1CCC(NS(=O)(=O)c2ccc3oc(=O)c4ncn(CC)c4c3c2)CC1	/	4
COc1ccc(/C=C2\C(=O)C3(C)CCC2C3(C)C)cc1 (stereo not given)	1	-3
CCCCN(CC)S(=O)(=O)c1ccc(C(=O)Nc2ccccc2-c2nc3ccccc3[nH]2)cc1	/	-3
CC1(C)CC(=O)C=C(Sc2nc3cc(Cl)ccc3s2)C1	0	69*
COc1cccc(-c2nn(C)c3sc(C(=O)N4CCCCC4C)cc23)c1 (stereo not given)	/	-4
O=C(CCN(Cc1ccco1)S(=O)(=O)c1ccc(Cl)cc1)Nc1ccc(Cl)cc1	1	1
CCn1cc(C(=O)NCc2ccccc2)c(=O)c2cc(S(=O)(=O)N3CCCC3)ccc21	/	6
CCCCN(C)C(=O)C1c2ccccc2C(=O)N(Cc2ccc(F)cc2)C1c1ccc(OC)cc1 (stereo not given)	/	2
SMILES	A1 inh	BJeLR viab HTS
Cn1nccc1C(=O)NCCN1C(=O)OC2(CCCCC2)C1(C)O (stereo not given)	2	1
Oc1cc(C2CCCCC2)cc(C2CCCCC2)c1	46*	3
CCOc1ccc(-n2c(-c3nn(C)cc3Cl)n[nH]c2=S)cc1	/	-1
c1ccc2c(c1)nc(SC1CCCCC1)c1nncn12	/	0
CCOC(=O)c1ccc(NC(=O)c2oc3c(c2C)-c2nn(Cc4ccc(C)cc4)cc2CC3)cc1	22*	3
O=C(CCCCCN1C(=O)c2cccc3cccc(c23)C1=O)NO	0	114*
COc1cccc(NC(=O)Cn2ncc3c4ccccc4n(Cc4ccccc4)c3c2=O)c1	17*	3
O=C1Cc2c([nH]c3ccc([N+](=O)[O-])cc23)-c2ccccc2N1	10*	38
CSc1ccccc1NC(=O)CSc1nc2ccc(C)cc2[nH]1	1	-2
CCCOc1cccc(C(=O)Nc2ccc(C(=O)OC)cc2)c1	-1	3
O=C(CSc1ccc(F)cc1Cl)C12CC3CC(CC(C3)C1)C2	0	-3
C=C(C)C(=O)O[C@H]1C[C@@]2(C)OC(=CC2=O)/C(COC(C)=O)=C\[C@H]2OC(=O)C(=C)C12 (stereo not given in full)	2	61*
CC1CC(=O)[C@]2(C)CC[C@]3(C)C(C(=O)C(O)C4[C@@]5(C)CC[C@H](O)C(C)(C(=O)O)C5CC[C@]43C)C2C1C (stereo not given in full)	3	106*
CCC(C)NC(=O)c1ccc2c(=O)n(Cc3ccc(OC)cc3)c(=O)[nH]c2c1 (stereo not given)	/	-1
N#Cc1ccc(-c2csc(-c3ccc(C4SCCS4)cc3)n2)cc1	-1	4
